This is an account of results in PubChem BioAssay (NCI).

Structures are written as SMILES. Compounds without any hit were thinned out: in the full panel of roughly 79,000, 15% have a hit. Calls of active or inactive are those of the source. Cut-off read from the data, not from the text of the source: active = growth inhibition above about 70%; inactive = the rest.

A short description of this assay: NCI Yeast Anticancer Drug Screen. Data for the sgs1 mgt1 strain (AID 161).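 Note: 0% = growth of cultures given vehicle only.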 The conditions noted are these: S. cerevisiae sgs1 mgt1 strain, at 50.0 µM, hits give high values. The method, boiled down: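 This yeast growth screen uses a strain with defined DNA-repair lesions; compound-treated growth is compared with vehicle-treated growth.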
With `O=C(O)C(C1=CCCCC1)C1(O)CCCCC1` (stereo not drawn), the growth inhibition is 17.6% (inactive).

In the case of `CC(=O)Nc1ccc(I)cc1`, the growth inhibition was 15.2% (inactive).

Take `NC(=O)c1cccc[n+]1[O-]`: the growth inhibition was -12.6% (inactive).

For the molecule `COc1ccc(N=Cc2ccc(N(CCC#N)S(=O)(=O)c3ccccc3)cc2)cc1`, the growth inhibition is 2.05% (inactive).

As to `Cc1c(-c2ccccc2)c(=O)oc2ccc(Cl)cc12`, the growth inhibition is 1.1% (inactive).

On to `CC1=CC(=O)N2[C@H](OC[C@@H]2C(C)C)O1`, for which the growth inhibition is 2.15% (inactive).

For the molecule `CN(C)c1nc2nc[nH]c2c(=S)n1C`, the growth inhibition was 4.1% (inactive).

For `CC(C)(C)OC(=O)NC1CCCCC1NC(=O)C(=O)NC1CCCCC1NC(=O)OC(C)(C)C` (stereo not drawn), the growth inhibition is -14.8% (inactive).

With `O=C(Cc1cc2c(cc1[N+](=O)[O-])OCO2)c1c[nH]c2ccc(Br)cc12`, the growth inhibition was 19.6% (inactive).

As for `COCC(=O)C(C(C)=O)C(c1ccncc1)C(C(C)=O)C(=O)COC` (stereo not drawn), the growth inhibition was 6.85% (inactive).

As for `O=C(NC/C(Cl)=C/Cl)Nc1cccc2c1CCCC2`, the growth inhibition is 19.8% (inactive).

For the molecule `Cn1c(=O)c2c(nc(C3CC3)n2C)n(C)c1=O`, the growth inhibition was 5.65% (inactive).

As for `COCc1ccccc1P(c1ccccc1COC)c1ccccc1COC`, the growth inhibition is 42% (inactive).

With `Oc1ccc(Cl)cc1C=Nc1cnc2ccccc2c1`, the growth inhibition was 1.95% (inactive).

`CCOC(OCC)n1ncnc1NC(=S)NCc1ccccc1`: the growth inhibition was 3.75% (inactive).

As to `CC(=O)Nc1cc2cc(NC=C(C#N)C#N)ccc2oc1=O`, the growth inhibition was 14.1% (inactive).

With `CCOC(=O)/C(C#N)=C/N=c1ccccn1C`, the growth inhibition was -1.3% (inactive).

Turning to `CC(C)=NNC(=O)Nc1cccc(C)c1C`, the growth inhibition was -7.2% (inactive).
